The source of these data is PubChem BioAssay.

The nature of assay [1]: antimalarial activity against Dd2 strain (AID 2302;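 active = growth inhibition above 50% at the single 2 µM test dose, taken to imply half-maximal potency below 2 µM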;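 also: 0% = DMSO untreated growth and 100% = chloroquine plus artemisinin killed control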). The note with it: P. falciparum Dd2 in RBCs, LDH growth readout, 72 h; at 2 µM; hits give high values.
A short description of assay [2]: human hepatoma cell viability loss – ATP luminescence, cytotoxicity control for P. falciparum antimalarial project, primary screen (AID 2303;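 active = inhibition above 50%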;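 also: 0% = DMSO wells and 100% = digitonin-killed cells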). The note with it: HepG2 viability, 24-48 h, at 10 µM, hits give high values.
Assay [3] has as its target L-lactate dehydrogenase (Plasmodium falciparum (isolate CDC / Honduras)) (UniProt Q27743). As to the kind of experiment: PfLDH activity inhibition – cell lysate, 3D7 strain, counter-screen for P. falciparum growth inhibition project (AID 2304).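 Also: 0% = vehicle and 100% = reference inhibitor.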 Particulars: P. falciparum 3D7 crude extract, LDH APAD/NBT absorbance; at 2 µM; hits give high values. For orientation: The purpose of a counterscreen is to sort out artefacts and off-target activity.

Assay [4] is described as follows: inhibition of 3D7 malaria parasite growth – strain 3D7 (AID 2306).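 Also: 0% = DMSO wells and 100% = chloroquine plus artemisinin control wells.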 The note with it: P. falciparum 3D7 erythrocytic growth, LDH absorbance, 72 h; at 2 µM; hits give high values.
In assay [5] the target is Calcium-dependent protein kinase 1 (Plasmodium falciparum (isolate 3D7)) (UniProt P62344). As to the kind of experiment: PfCDPK1 kinase inhibitors, biochemical, TCAMS library (AID 1159585; cut-off not given, nearly all actives have IC50 up to about 0.98 µM;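 also: inhibitors leave more ATP so luminescence rises with inhibition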). The note with it: recombinant PfCDPK1, Kinase-Glo ATP depletion luminescence. For orientation: In Kinase-Glo more light means more ATP remaining.
Assay [6] addresses Plasmodium falciparum protein kinase 6 (PK6, PF3D7_1337100) (UniProt Q8IDW1). The assay can be described thus: PfPK6 kinase inhibitors, biochemical, TCAMS library (AID 1159586). The note with it: recombinant PfPK6, Kinase-Glo ATP depletion luminescence.
Assay [7] deals with Protein kinase 7 (PK7), Plasmodium falciparum 3D7 (PF3D7_0213400) (UniProt Q7YTF7). As to the kind of experiment: inhibition of Plasmodium PK7 catalytic activity – biochemical, TCAMS antimalarial set, Kinase-Glo luminescence (AID 1159587). The note with it: recombinant PfPK7, Kinase-Glo ATP depletion luminescence.
Assay [8] has as its target Calcium-dependent protein kinase 4 (Plasmodium falciparum (isolate 3D7)) (UniProt Q8IBS5). The assay can be described thus: PfCDPK4 kinase inhibitors, biochemical, TCAMS library (AID 1159588; cut-off not given, nearly all actives have IC50 up to about 0.91 µM). The note with it: recombinant PfCDPK4, Kinase-Glo ATP depletion luminescence.

Unmarked numbers belong to inactive results. For some of these results: Measured potencies and affinities stand elsewhere. Calls of active or inactive are those of the source. Unless noted, no rule for the calls is given here.

Sequence of L-lactate dehydrogenase (Plasmodium falciparum (isolate CDC / Honduras)) (Q27743 whole entry, looked up): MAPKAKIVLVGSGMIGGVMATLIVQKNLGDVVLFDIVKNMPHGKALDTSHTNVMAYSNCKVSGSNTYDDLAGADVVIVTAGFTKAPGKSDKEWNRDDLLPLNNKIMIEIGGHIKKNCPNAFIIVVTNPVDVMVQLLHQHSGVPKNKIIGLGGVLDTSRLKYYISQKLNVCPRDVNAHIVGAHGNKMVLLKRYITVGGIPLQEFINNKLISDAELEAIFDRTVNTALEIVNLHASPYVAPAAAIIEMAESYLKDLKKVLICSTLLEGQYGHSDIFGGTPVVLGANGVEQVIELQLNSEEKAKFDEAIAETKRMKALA
Sequence of Protein kinase 7 (PK7), Plasmodium falciparum 3D7 (PF3D7_0213400) (Q7YTF7 1-343): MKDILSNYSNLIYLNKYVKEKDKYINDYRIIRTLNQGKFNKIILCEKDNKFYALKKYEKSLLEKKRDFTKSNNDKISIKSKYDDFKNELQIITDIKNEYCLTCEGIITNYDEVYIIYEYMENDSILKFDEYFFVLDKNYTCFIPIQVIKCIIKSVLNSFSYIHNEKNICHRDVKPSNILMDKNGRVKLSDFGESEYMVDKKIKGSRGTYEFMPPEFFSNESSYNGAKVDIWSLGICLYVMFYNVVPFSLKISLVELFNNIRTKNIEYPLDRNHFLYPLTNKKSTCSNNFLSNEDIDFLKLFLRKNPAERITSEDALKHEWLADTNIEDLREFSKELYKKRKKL
Sequence of Calcium-dependent protein kinase 1 (Plasmodium falciparum (isolate 3D7)) (P62344 whole entry, looked up): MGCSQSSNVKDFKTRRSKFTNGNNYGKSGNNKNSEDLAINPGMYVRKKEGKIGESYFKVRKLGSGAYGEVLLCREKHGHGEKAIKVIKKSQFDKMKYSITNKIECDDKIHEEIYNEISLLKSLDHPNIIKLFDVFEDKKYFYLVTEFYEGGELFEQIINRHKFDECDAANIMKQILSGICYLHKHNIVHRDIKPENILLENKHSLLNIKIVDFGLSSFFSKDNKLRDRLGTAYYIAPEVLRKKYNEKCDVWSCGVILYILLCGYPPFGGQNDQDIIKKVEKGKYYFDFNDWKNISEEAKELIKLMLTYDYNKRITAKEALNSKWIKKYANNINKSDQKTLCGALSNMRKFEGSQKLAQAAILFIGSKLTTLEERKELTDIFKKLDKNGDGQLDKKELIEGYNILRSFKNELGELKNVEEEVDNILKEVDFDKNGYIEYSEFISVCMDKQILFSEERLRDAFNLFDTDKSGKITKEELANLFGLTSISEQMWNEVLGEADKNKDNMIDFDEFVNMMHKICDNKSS
Sequence of Calcium-dependent protein kinase 4 (Plasmodium falciparum (isolate 3D7)) (Q8IBS5 whole entry, looked up): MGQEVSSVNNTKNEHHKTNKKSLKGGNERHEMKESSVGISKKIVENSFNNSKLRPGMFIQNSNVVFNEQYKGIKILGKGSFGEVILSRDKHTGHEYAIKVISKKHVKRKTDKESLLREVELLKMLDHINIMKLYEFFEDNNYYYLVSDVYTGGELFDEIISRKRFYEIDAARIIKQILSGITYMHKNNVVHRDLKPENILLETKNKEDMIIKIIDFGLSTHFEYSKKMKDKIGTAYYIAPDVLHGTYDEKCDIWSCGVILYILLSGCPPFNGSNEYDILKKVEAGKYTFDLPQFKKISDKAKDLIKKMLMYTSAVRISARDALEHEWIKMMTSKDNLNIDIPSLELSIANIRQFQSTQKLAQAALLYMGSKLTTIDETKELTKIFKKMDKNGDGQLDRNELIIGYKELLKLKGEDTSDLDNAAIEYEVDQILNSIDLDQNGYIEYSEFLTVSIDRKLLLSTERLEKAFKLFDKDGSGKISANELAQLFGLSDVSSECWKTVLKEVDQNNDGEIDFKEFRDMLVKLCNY
Sequence of Plasmodium falciparum protein kinase 6 (PK6, PF3D7_1337100) (Q8IDW1 1-305): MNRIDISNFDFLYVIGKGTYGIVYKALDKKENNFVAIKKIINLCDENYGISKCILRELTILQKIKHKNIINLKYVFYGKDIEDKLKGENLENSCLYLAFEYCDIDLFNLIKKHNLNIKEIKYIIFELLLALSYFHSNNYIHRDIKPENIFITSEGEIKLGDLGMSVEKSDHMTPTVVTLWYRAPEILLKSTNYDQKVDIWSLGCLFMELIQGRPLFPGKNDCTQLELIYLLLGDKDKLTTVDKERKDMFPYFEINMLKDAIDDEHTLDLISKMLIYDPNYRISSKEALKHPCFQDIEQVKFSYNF

As a reminder, the inhibition is the drop in the measured response relative to a control, in per cent. Consider `CCOc1ccc(-c2nonc2NC(=O)c2ccccc2)cc1OCC`, for which the growth inhibition in assay [1] is 100% (active); in assay [4], 99% (active). In addition, the inhibition in assay [2] was 6%; in assay [3], 4%. Besides, the outcome in assay [5], in assay [6], in assay [7] and in assay [8] was inactive.
In the case of `CCN1[C@@H](c2ccc(Cl)cc2)[C@@H](CNCc2ccccc2O)C[C@@]1(C)CO`, the growth inhibition in assay [1] and in assay [4] was 99% (active) each time. Moreover, the inhibition is 47% in assay [2] and -3% in assay [3]. Further, the result in assay [5], in assay [6], in assay [7] and in assay [8] was inactive.
On to `COc1c(CCNCCCCNCCc2cc(Cl)c3ccccc3c2OC)cc(Cl)c2ccccc12`, for which the growth inhibition in assay [1] was 100% (active); in assay [4], 99% (active). Also, the inhibition in assay [2] was 99% (active); in assay [3], -7%. Further, the result in assay [5], in assay [6], in assay [7] and in assay [8] was inactive.
Regarding `C[C@H]1CN(Cc2cccc(-c3cc(CNC(=O)c4cccc(CN5CCN(C/C=C/c6ccccc6)CC5)c4)ccc3F)c2)CCN1`, the growth inhibition in assay [1] is 46%; in assay [4] it was 98% (active). In addition, the inhibition is 98% (active) in assay [2] and -2% in assay [3]. The outcome in assay [5], in assay [6], in assay [7] and in assay [8] was inactive.
As to `COc1ccc(Nc2nccc(N3CCC(NC(=O)C(C)c4ccc(Cl)cc4)C3)n2)cc1` (stereo not given), the growth inhibition in assay [1] is 97% (active); in assay [4], 85% (active). The inhibition in assay [2] is 35%; in assay [3], -4%. The result in assay [5], in assay [6], in assay [7] and in assay [8] was inactive.
With `O=C(Nc1ccc(C(F)(F)F)cc1)NC1CCN(c2ccnc3ccccc23)CC1`, the growth inhibition in assay [1] is 62% (active); in assay [4], 103% (active). Besides, the inhibition in assay [2] was 46%; in assay [3], -2%. Moreover, the result in assay [5], in assay [6], in assay [7] and in assay [8] was inactive.
Take `O=c1cc(NCCCNCc2ccc(C(F)(F)F)s2)[nH]c2ccccc12`: the growth inhibition in assay [1] is 68% (active); in assay [4], 99% (active). Further, the inhibition in assay [2] was -11%; in assay [3] it was 2%. The outcome in assay [5], in assay [6], in assay [7] and in assay [8] was inactive.
Take `Cc1[nH]c2c(C)cccc2c1C1CCN(CCC2CCN(C(=O)/C=C/c3ccc(Cl)c(Cl)c3)CC2)CC1`: the growth inhibition in assay [1] is 79% (active); in assay [4] it was 100% (active). In addition, the inhibition was 67% (active) in assay [2] and -1% in assay [3]. The result in assay [5], in assay [6], in assay [7] and in assay [8] was inactive.
Turning to `CN1CCCC(CN2CCN(Cc3ccc(-c4cccc(-c5nc6ccc(F)cc6[nH]5)c4)cc3)CC2)C1` (stereo not given), the growth inhibition in assay [1] is 99% (active); in assay [4], 100% (active). Also, the inhibition in assay [2] was 92% (active); in assay [3], -2%. The outcome in assay [5], in assay [6], in assay [7] and in assay [8] was inactive.
For the molecule `CCNC(=O)Nc1cccc(-c2ccc(-c3nc4c(C)cccc4[nH]3)s2)c1`, the growth inhibition in assay [1] was 20%; in assay [4], 96% (active). Also, the inhibition is 32% in assay [2] and -4% in assay [3]. Moreover, the result in assay [5], in assay [6], in assay [7] and in assay [8] was inactive.
Consider `COc1ccccc1Nc1nc(NC2CCN(C)CC2)cc(-c2cccc(C(F)(F)F)c2)n1`, for which the growth inhibition was 71% (active) in assay [1] and 95% (active) in assay [4]. Further, the inhibition is 100% (active) in assay [2] and -10% in assay [3]. Further, the outcome in assay [5], in assay [6], in assay [7] and in assay [8] was inactive.
Regarding `COCCOC(=O)C(=O)c1c(-c2ccccc2)c(-c2ccc(OC)c(OC)c2)c2c3cc(OC)c(OC)cc3ccn12`, the growth inhibition is 100% (active) in assay [1] and 101% (active) in assay [4]. For the same molecule, the figures for the inhibition in assay [2] and in assay [3] were 4% and -2%, respectively. Besides, the outcome in assay [5], in assay [6], in assay [7] and in assay [8] was inactive.
`COc1ccc(-c2c3c(=O)n(C)c(=O)n(C)c3c3nnc4ccccc4n23)cc1`: the growth inhibition is 86% (active) in assay [1] and 96% (active) in assay [4]. Further, the inhibition was -7% in assay [2] and -2% in assay [3]. Further, the outcome in assay [5], in assay [6], in assay [7] and in assay [8] was inactive.
Take `CO/C(=C\C=C\c1cc2cc(Cl)c(Cl)cc2[nH]1)C(=O)NCCCN1CCN(c2cccc(OC)c2)CC1`: the growth inhibition in assay [1] is 93% (active); in assay [4], 100% (active). The inhibition was 61% (active) in assay [2] and 0% in assay [3]. The outcome in assay [5], in assay [6], in assay [7] and in assay [8] was inactive.
Turning to `COc1cc2nc(NCCC(C)C)n3nc(-c4ccccc4)nc3c2cc1OC`, the growth inhibition in assay [1] is 97% (active); in assay [4], 94% (active). Also, the inhibition is -7% in assay [2] and 4% in assay [3]. Also, the outcome in assay [5], in assay [6], in assay [7] and in assay [8] was inactive.
Turning to `COc1ccc2ncc(F)c(CCN3CCC(NCc4cnc5c(c4)NC(=O)CS5)CC3)c2c1`, the values for the growth inhibition in assay [1] and in assay [4] were 16% and 99% (active), respectively. The figures for the inhibition in assay [2] and in assay [3] were 16% and 3%, respectively. The result in assay [5], in assay [6], in assay [7] and in assay [8] was inactive.
For the molecule `CCCCn1c(N)c(N(Cc2ccco2)C(=O)C=Cc2cc(OC)c3c(c2)OCCO3)c(=O)[nH]c1=O`, the figures for the growth inhibition in assay [1] and in assay [4] were 94% (active) and 85% (active), respectively. For the same molecule, the inhibition is 4% in assay [2] and 2% in assay [3]. Moreover, the outcome in assay [5], in assay [6], in assay [7] and in assay [8] was inactive.
Consider `CCN1CCN(c2cc(C)c3cc(NC(=O)c4ccc(Br)o4)ccc3n2)CC1`, for which the growth inhibition in assay [1] was 13%; in assay [4] it was 98% (active). Moreover, the inhibition was -8% in assay [2] and -7% in assay [3]. For the same molecule, the outcome in assay [5], in assay [6], in assay [7] and in assay [8] was inactive.
As for `CN(C)Cc1ccc2nc(-c3cccc(Cc4cc(Cl)ccc4OCc4ccc(Cl)cc4F)n3)[nH]c2c1`, the growth inhibition in assay [1] was 26%; in assay [4], 93% (active). The inhibition in assay [2] was 43%; in assay [3], 1%. Besides, the outcome in assay [5], in assay [6], in assay [7] and in assay [8] was inactive.
Turning to `Cc1cc(-c2ccc(CNCc3ccsc3)cc2)ccc1S(=O)(=O)NCCN1CCCC1`, the growth inhibition in assay [1] was 49%; in assay [4], 99% (active). The inhibition in assay [2] was 57% (active); in assay [3], -1%. The outcome in assay [5], in assay [6], in assay [7] and in assay [8] was inactive.
